# Results published in PubChem BioAssay AID1159580 (chemical genetic matrix, 2015).
# The whole screen tested about 5,500 compounds, of which about 2,000 (36%) were called active. About 18% were inconclusive and are not listed. The list shows a part of the results. A number with no mark means an inactive call. Cut-off read from the data, not from the text of the source: active = normalized growth mostly below about 0.91 (no sharp cut-off); inconclusive = no clear call, values can overlap the other calls; inactive = mostly above about 0.92.
# Assay: chemical genetic growth profiling, strain panel (AID 1159580);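 note: tested at 20 µM; growth read once vehicle control cultures reached saturation at 30 °C; 1 = growth at the plate median or of vehicle wells; lower values mean less growth of the strain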
# Settings: growth OD
smiles,measurement,setting,value
COc1c2occc2cc2ccc(=O)oc12,normalized growth,"S. cerevisiae deletion strains, locus YJR075W, strain HOC1, hits give low values",0.976
same,normalized growth,"S. cerevisiae deletion strains, locus YKL009W, strain mrt4, hits give low values",0.909
same,normalized growth,"S. cerevisiae deletion strains, locus YKL068W, hits give low values",0.996
same,normalized growth,"S. cerevisiae deletion strains, locus YKL085W, strain MDH1 (second series), hits give low values",1
same,normalized growth,"S. cerevisiae deletion strains, locus YKL085W, strain MDH1, hits give low values",1
same,normalized growth,"S. cerevisiae deletion strains, locus YKL160W, strain elf1, hits give low values",0.948
same,normalized growth,"S. cerevisiae deletion strains, locus YKL190W, strain CNB1, hits give low values",0.979
same,normalized growth,"S. cerevisiae deletion strains, locus YKR001C, strain vps1, hits give low values",0.863 (active)
same,normalized growth,"S. cerevisiae deletion strains, locus YKR026C, strain gcn3, hits give low values",0.983
same,normalized growth,"S. cerevisiae deletion strains, locus YKR091W, strain srl3, hits give low values",0.982
same,normalized growth,"S. cerevisiae deletion strains, locus YLL001W, strain dnm1, hits give low values",0.874 (active)
same,normalized growth,"S. cerevisiae deletion strains, locus YLL026W, hits give low values",0.973
same,normalized growth,"S. cerevisiae deletion strains, locus YLL041C, strain sdh2, hits give low values",0.981
same,normalized growth,"S. cerevisiae deletion strains, locus YLR027C, strain aat2, hits give low values",0.952
same,normalized growth,"S. cerevisiae deletion strains, locus YLR039C, strain RIC1, hits give low values",0.851
same,normalized growth,"S. cerevisiae deletion strains, locus YLR058C, strain SHM2, hits give low values",0.988
same,normalized growth,"S. cerevisiae deletion strains, locus YLR102C, strain apc9, hits give low values",0.986
same,normalized growth,"S. cerevisiae deletion strains, locus YLR113W, strain HOG1, hits give low values",1.08
same,normalized growth,"S. cerevisiae deletion strains, locus YLR221C, strain rsa3, hits give low values",0.891 (active)
same,normalized growth,"S. cerevisiae deletion strains, locus YLR258W, strain gsy2, hits give low values",0.945
same,normalized growth,"S. cerevisiae deletion strains, locus YLR262C, strain YPT6 (second series), hits give low values",0.955
same,normalized growth,"S. cerevisiae deletion strains, locus YLR262C, strain YPT6, hits give low values",0.91
same,normalized growth,"S. cerevisiae deletion strains, locus YLR268W, strain sec22, hits give low values",0.93
same,normalized growth,"S. cerevisiae deletion strains, locus YLR320W, strain mms22, hits give low values",0.833 (active)
same,normalized growth,"S. cerevisiae deletion strains, locus YLR330W, strain CHS5, hits give low values",0.991
same,normalized growth,"S. cerevisiae deletion strains, locus YLR342W, strain FKS1 (second series), hits give low values",0.971
same,normalized growth,"S. cerevisiae deletion strains, locus YLR342W, strain FKS1, hits give low values",0.965
same,normalized growth,"S. cerevisiae deletion strains, locus YLR357W, strain rsc2, hits give low values",1.01
same,normalized growth,"S. cerevisiae deletion strains, locus YLR370C, strain arc18, hits give low values",0.914
same,normalized growth,"S. cerevisiae deletion strains, locus YLR371W, strain rom2, hits give low values",0.969
same,normalized growth,"S. cerevisiae deletion strains, locus YLR384C, strain iki3, hits give low values",0.963
same,normalized growth,"S. cerevisiae deletion strains, locus YLR418C, strain cdc73, hits give low values",0.95
same,normalized growth,"S. cerevisiae deletion strains, locus YML016C, strain PPZ1, hits give low values",0.987
same,normalized growth,"S. cerevisiae deletion strains, locus YML032C, strain rad52, hits give low values",0.876 (active)
same,normalized growth,"S. cerevisiae deletion strains, locus YML120C, strain ndi1, hits give low values",0.866 (active)
same,normalized growth,"S. cerevisiae deletion strains, locus YML124C, strain tub3, hits give low values",0.996
same,normalized growth,"S. cerevisiae deletion strains, locus YMR058W, strain fet3, hits give low values",0.927
same,normalized growth,"S. cerevisiae deletion strains, locus YMR078C, strain ctf18, hits give low values",0.974
same,normalized growth,"S. cerevisiae deletion strains, locus YMR125W, strain sto1, hits give low values",1.01
same,normalized growth,"S. cerevisiae deletion strains, locus YMR129W, hits give low values",0.99
same,normalized growth,"S. cerevisiae deletion strains, locus YMR205C, strain PFK2, hits give low values",0.941
same,normalized growth,"S. cerevisiae deletion strains, locus YMR223W, strain ubp8, hits give low values",0.924
same,normalized growth,"S. cerevisiae deletion strains, locus YMR231W, strain pep5, hits give low values",0.989
same,normalized growth,"S. cerevisiae deletion strains, locus YMR263W, strain SAP30, hits give low values",0.942
same,normalized growth,"S. cerevisiae deletion strains, locus YMR307W, strain GAS1, hits give low values",0.949
same,normalized growth,"S. cerevisiae deletion strains, locus YNL067W, strain RPL9B, hits give low values",0.939
same,normalized growth,"S. cerevisiae deletion strains, locus YNL071W, strain lat1, hits give low values",0.947
same,normalized growth,"S. cerevisiae deletion strains, locus YNL128W, strain TEP1, hits give low values",0.962
same,normalized growth,"S. cerevisiae deletion strains, locus YNL153C, strain GIM3, hits give low values",0.983
same,normalized growth,"S. cerevisiae deletion strains, locus YNL183C, strain NPR1, hits give low values",0.971
same,normalized growth,"S. cerevisiae deletion strains, locus YNL209W, strain ssb2, hits give low values",0.923 (active)
same,normalized growth,"S. cerevisiae deletion strains, locus YNL233W, strain BNI4, hits give low values",0.944
same,normalized growth,"S. cerevisiae deletion strains, locus YNL248C, strain rpa49, hits give low values",0.901
same,normalized growth,"S. cerevisiae deletion strains, locus YNL250W, strain rad50, hits give low values",0.968
same,normalized growth,"S. cerevisiae deletion strains, locus YNL271C, strain bni1, hits give low values",0.983
same,normalized growth,"S. cerevisiae deletion strains, locus YNL298W, strain CLA4, hits give low values",0.933
same,normalized growth,"S. cerevisiae deletion strains, locus YNL307C, strain MCK1, hits give low values",0.88 (active)
same,normalized growth,"S. cerevisiae deletion strains, locus YNL322C, strain KRE1 (second series), hits give low values",0.763 (active)
same,normalized growth,"S. cerevisiae deletion strains, locus YNL322C, strain KRE1, hits give low values",1
same,normalized growth,"S. cerevisiae deletion strains, locus YNR049C, strain mso1, hits give low values",0.962
same,normalized growth,"S. cerevisiae deletion strains, locus YNR052C, strain pop2, hits give low values",0.978
same,normalized growth,"S. cerevisiae deletion strains, locus YOL006C, strain TOP1, hits give low values",0.79
same,normalized growth,"S. cerevisiae deletion strains, locus YOL012C, strain htz1",0.845
same,normalized growth,"S. cerevisiae deletion strains, locus YOL147C, strain pex11, hits give low values",0.982
same,normalized growth,"S. cerevisiae deletion strains, locus YOR001W, strain rrp6, hits give low values",0.958
same,normalized growth,"S. cerevisiae deletion strains, locus YOR061W, strain CKA2, hits give low values",0.99
same,normalized growth,"S. cerevisiae deletion strains, locus YOR069W, strain VPS5, hits give low values",0.991
same,normalized growth,"S. cerevisiae deletion strains, locus YOR070C, strain gyp1, hits give low values",0.956
same,normalized growth,"S. cerevisiae deletion strains, locus YOR080W, strain dia2, hits give low values",0.95
same,normalized growth,"S. cerevisiae deletion strains, locus YOR083W, strain WHI5, hits give low values",0.914
same,normalized growth,"S. cerevisiae deletion strains, locus YOR106W, strain vam3, hits give low values",0.701 (active)
same,normalized growth,"S. cerevisiae deletion strains, locus YOR136W, strain idh2, hits give low values",0.974
same,normalized growth,"S. cerevisiae deletion strains, locus YOR144C, strain elg1, hits give low values",0.97
same,normalized growth,"S. cerevisiae deletion strains, locus YOR184W, strain ser1, hits give low values",0.859 (active)
same,normalized growth,"S. cerevisiae deletion strains, locus YOR231W, strain MKK1, hits give low values",1.01
same,normalized growth,"S. cerevisiae deletion strains, locus YOR265W, strain rbl2, hits give low values",0.963
same,normalized growth,"S. cerevisiae deletion strains, locus YOR270C, strain vph1, hits give low values",0.83
same,normalized growth,"S. cerevisiae deletion strains, locus YOR290C, strain snf2, hits give low values",0.856 (active)
same,normalized growth,"S. cerevisiae deletion strains, locus YOR316C, strain cot1, hits give low values",1
same,normalized growth,"S. cerevisiae deletion strains, locus YPL051W, strain arl3, hits give low values",0.939
same,normalized growth,"S. cerevisiae deletion strains, locus YPL055C, strain LGE1, hits give low values",0.938
same,normalized growth,"S. cerevisiae deletion strains, locus YPL078C, strain atp4, hits give low values",0.964
same,normalized growth,"S. cerevisiae deletion strains, locus YPL106C, strain sse1, hits give low values",0.899
same,normalized growth,"S. cerevisiae deletion strains, locus YPL240C, strain hsp82, hits give low values",0.965
same,normalized growth,"S. cerevisiae deletion strains, locus YPL241C, strain CIN2, hits give low values",0.959
same,normalized growth,"S. cerevisiae deletion strains, locus YPL256C, strain CLN2, hits give low values",1.1
same,normalized growth,"S. cerevisiae deletion strains, locus YPR119W, strain clb2, hits give low values",0.998
same,normalized growth,"S. cerevisiae deletion strains, locus YPR141C, strain kar3, hits give low values",1.02
same,normalized growth,"S. cerevisiae deletion strains, locus YPR163C, strain tif3, hits give low values",0.983
same,normalized growth,"S. cerevisiae deletion strains, locus YPR167C, strain met16, hits give low values",1.01
same,normalized growth,"S. cerevisiae deletion strains, strain wtn01, hits give low values",0.966
same,normalized growth,"S. cerevisiae strains, strain wild type, hits give low values",1
